# Results as given in PubChem BioAssay (EPA / NIEHS).
# Activity calls are given as the source filed them. The calls were made as follows: active = hit-call score of the fitted dose curve at least 0.9, where 1 is the maximum; inactive = score below 0.9.
# Columns and labels:
# Details in all cases: mRNA level, 48 h; actives raise or lower the signal
# [1] = read-out: Glutathione S-Transferase (GSTA2), GSTA2 (gene 2939); assay: LTEA_HepaRG_GSTA2: Life Technologies and Expression Analysis (LTEA) Assay for Glutathione S-Transferase (GSTA2) using HepaRG (AID 2283497)
# How it was run: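 qRT-PCR readout of GSTA2 transcript, normalized to three housekeeping genes, fitted bidirectionally against 0.5% DMSO baseline. Differentiated HepaRG cells received compound for 48 h at 8 concentrations (top 100 uM, half-log steps).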
# [2] = read-out: Glutamate-cysteine ligase catalytic (GCLC), GCLC (gene 2729); assay: LTEA_HepaRG_GCLC: Life Technologies and Expression Analysis (LTEA) Assay for Glutamate-cysteine ligase catalytic (GCLC) using HepaRG (AID 2283498)
# How it was run: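 HepaRG, 48 h exposure, 8-pt half-log series from 100 uM, 0.5% DMSO vehicle; TaqMan qRT-PCR for GCLC mRNA, housekeeping-normalized; bidirectional curve fit vs DMSO baseline.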
# [3] = read-out: growth arrest and DNA damage 45 (GADD45G), GADD45G (gene 10912); assay: LTEA_HepaRG_GADD45G: Life Technologies and Expression Analysis (LTEA) Assay for growth arrest and DNA damage 45 (GADD45G) using HepaRG (AID 2283499)
# How it was run: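 HepaRG, 48 h exposure, top 100 uM, half-log 8-point series, 0.5% DMSO vehicle, duplicates. Readout: GADD45G transcript by qRT-PCR (Fluidigm array), housekeeping-normalised (ACTB/GAPDH/POLR2A). Bidirectional curve fit vs DMSO baseline.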
# [4] = read-out: Glutamate-cysteine ligase regulatory (GCLM), GCLM (gene 2730); assay: LTEA_HepaRG_GCLM: Life Technologies and Expression Analysis (LTEA) Assay for Glutamate-cysteine ligase regulatory (GCLM) using HepaRG (AID 2283500)
# How it was run: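 HepaRG, 48 h dosing, 100 uM top, half-log x8, 0.5% DMSO vehicle. Readout: GCLM mRNA by TaqMan qRT-PCR, housekeeping-normalized (ACTB/GAPDH/POLR2A). Curves fit bidirectionally vs DMSO baseline.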
# [5] = read-out: Glutathione S-transferase M3 (GSTM3), GSTM3 (gene 2947); assay: LTEA_HepaRG_GSTM3: Life Technologies and Expression Analysis (LTEA) Assay for Glutathione S-transferase M3 (GSTM3) using HepaRG (AID 2283501)
# How it was run: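 qRT-PCR read-out of GSTM3 transcript, normalized to three housekeeping genes, from human HepaRG cells after 48 h chemical exposure. Eight-point half-log series, top 100 uM, 0.5% DMSO vehicle; gain or loss fitted relative to DMSO baseline.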
# [6] = read-out: 3-Hydroxy-3-Methylglutaryl-CoA Synthase 2 (HMGCS2), HMGCS2 (gene 3158); assay: LTEA_HepaRG_HMGCS2: Life Technologies and Expression Analysis (LTEA) Assay for 3-Hydroxy-3-Methylglutaryl-CoA Synthase 2 (HMGCS2) using HepaRG (AID 2283504)
# How it was run: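 qRT-PCR read-out of HMGCS2 transcript, normalised to three housekeeping genes, in HepaRG cells after 48 h chemical exposure. Eight-point curves from 100 uM, half-log dilutions, 0.5% DMSO vehicle; gain or loss fitted relative to DMSO baseline.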
# HGF (gene 3082) = assay: LTEA_HepaRG_HGF: Life Technologies and Expression Analysis (LTEA) Assay for Hepatocyte Growth Facto (HGF) using HepaRG (AID 2283505)
# How it was run: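 HepaRG, 48 h dosing, 8-pt half-log series from 100 uM in 0.5% DMSO, duplicates. Readout: TaqMan qRT-PCR of HGF mRNA, housekeeping-normalized; bidirectional curve fit vs DMSO baseline.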
# [7] = read-out: Insulin Like Growth Factor 1 (IGF1), IGF1 (gene 3479); assay: LTEA_HepaRG_IGF1: Life Technologies and Expression Analysis (LTEA) Assay for Insulin Like Growth Factor 1 (IGF1) using HepaRG (AID 2283506)
# How it was run: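 qRT-PCR readout of IGF1 mRNA, normalized to three housekeeping genes, after 48 h chemical exposure of HepaRG cells. Concentrations: 8-point half-log series, top 100 uM, 0.5% DMSO vehicle. Gain or loss fitted against DMSO baseline.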
# [8] = read-out: Intercellular Adhesion Molecule 1 (ICAM1), ICAM1 (gene 3383); assay: LTEA_HepaRG_ICAM1: Life Technologies and Expression Analysis (LTEA) Assay for Intercellular Adhesion Molecule 1 (ICAM1) using HepaRG (AID 2283507)
# How it was run: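 HepaRG, 48 h exposure, 8-pt half-log series from 100 uM, 0.5% DMSO vehicle, duplicates. Readout: TaqMan qRT-PCR mRNA, housekeeping-normalized (ACTB/GAPDH/POLR2A). Bidirectional curve fit vs DMSO baseline.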
# [9] = read-out: Insulin-like growth factor-binding protein 1 (IGFBP1), IGFBP1 (gene 3484); assay: LTEA_HepaRG_IGFBP1: Life Technologies and Expression Analysis (LTEA) Assay for Insulin-like growth factor-binding protein 1 (IGFBP1) using HepaRG (AID 2283508)
# How it was run: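 qRT-PCR mRNA read-out (TaqMan, Fluidigm array), normalised to three housekeeping genes; HepaRG cells, 48 h exposure, 8-pt half-log series from 100 uM, 0.5% DMSO vehicle; bidirectional curve fit vs DMSO baseline.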
# [10] = read-out: Interleukin 6 (IL6), IL6 (gene 3569); assay: LTEA_HepaRG_IL6: Life Technologies and Expression Analysis (LTEA) Assay for Interleukin 6 (IL6) using HepaRG (AID 2283509)
# How it was run: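 qRT-PCR read-out of IL6 transcript, normalized to three housekeeping genes, after 48 h chemical exposure of HepaRG cells; 8-point half-log series, top 100 uM, 0.5% DMSO vehicle. Bidirectional curve fitting against DMSO baseline.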
# [11] = read-out: Interleukin 6 Receptor (IL6R), IL6R (gene 3570); assay: LTEA_HepaRG_IL6R: Life Technologies and Expression Analysis (LTEA) Assay for Interleukin 6 Receptor (IL6R) using HepaRG (AID 2283510)
# How it was run: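 HepaRG, 48 h exposure, 8-pt half-log series, top 100 uM, 0.5% DMSO vehicle, duplicates. Read-out: TaqMan qRT-PCR of IL6R transcript, housekeeping-gene normalized. Gain or loss fitted relative to DMSO baseline.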
# [12] = read-out: Potassium channel subfamily K member 1 (KCNK1), KCNK1 (gene 3775); assay: LTEA_HepaRG_KCNK1: Life Technologies and Expression Analysis (LTEA) Assay for Potassium channel subfamily K member 1 (KCNK1) using HepaRG (AID 2283511)
# How it was run: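 HepaRG, 48 h exposure, 8-pt half-log series top 100 uM, 0.5% DMSO vehicle, duplicates. Readout: KCNK1 transcript by qRT-PCR (Fluidigm array), housekeeping-normalized; bidirectional curve fit relative to DMSO baseline.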
# [13] = read-out: Keratin 19 (KRT19), KRT19 (gene 3880); assay: LTEA_HepaRG_KRT19: Life Technologies and Expression Analysis (LTEA) Assay for Keratin 19 (KRT19) using HepaRG (AID 2283512)
# How it was run: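 HepaRG, 48 h chemical exposure, 8-pt half-log CRC from 100 uM, 0.5% DMSO vehicle, duplicates. Readout: TaqMan qRT-PCR of KRT19 mRNA, housekeeping-normalized (ACTB/GAPDH/POLR2A). Bidirectional fit vs DMSO baseline.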
# [14] = read-out: JUN Transcription Factor, JUN (gene 3725); assay: LTEA_HepaRG_JUN: Life Technologies and Expression Analysis (LTEA) Assay for JUN Transcription Factor using HepaRG (AID 2283513)
# How it was run: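 HepaRG, 48 h exposure, 8-pt half-log series top 100 uM, 0.5% DMSO, duplicate. JUN mRNA by qRT-PCR (Fluidigm), housekeeping-normalized (ACTB/GAPDH/POLR2A); bidirectional curve fit vs DMSO baseline.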
# [15] = read-out: Lipase C (LIPC), LIPC (gene 3990); assay: LTEA_HepaRG_LIPC: Life Technologies and Expression Analysis (LTEA) Assay for Lipase C (LIPC) using HepaRG (AID 2283514)
# How it was run: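 HepaRG, 48 h exposure, 8-pt half-log series from 100 uM in 0.5% DMSO, duplicates. Readout: LIPC mRNA by Fluidigm qRT-PCR, housekeeping-normalized (ACTB/GAPDH/POLR2A). Gain or loss fitted bidirectionally against DMSO baseline.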
# [16] = read-out: Lipoprotein lipase (LPL), LPL (gene 4023); assay: LTEA_HepaRG_LPL: Life Technologies and Expression Analysis (LTEA) Assay for Lipoprotein lipase (LPL) using HepaRG (AID 2283515)
# How it was run: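 HepaRG, 48 h exposure, 8-pt half-log dilutions from 100 uM, 0.5% DMSO vehicle, duplicates; qRT-PCR (Fluidigm array) of LPL mRNA vs housekeeping genes; bidirectional curve fit relative to DMSO baseline.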
# [17] = read-out: MicroRNA 122 (MIR122), gene 406906; assay: LTEA_HepaRG_MIR122: Life Technologies and Expression Analysis (LTEA) Assay for MicroRNA 122 (MIR122) using HepaRG (AID 2283516); also: the transcript read is the microRNA miR-122
# How it was run: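 qRT-PCR read-out (TaqMan, Fluidigm array), normalized to three housekeeping genes; HepaRG cells dosed 48 h at 8 concentrations up to 100 uM in 0.5% DMSO, duplicate; gain or loss fitted against DMSO baseline.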
# [18] = read-out: Heat shock 70 kDa protein 1 (HSPA1A), gene 3303; assay: LTEA_HepaRG_HSPA1A: Life Technologies and Expression Analysis (LTEA) Assay for Heat shock 70 kDa protein 1 (HSPA1A) using HepaRG (AID 2283502)
# How it was run: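 HepaRG, 48 h exposure, 8-pt half-log CRC from 100 uM in 0.5% DMSO, duplicates. Readout: TaqMan qRT-PCR of HSPA1A mRNA, housekeeping-normalized (ACTB/GAPDH/POLR2A). Bidirectional fit vs 0.5% DMSO baseline.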
# [19] = read-out: Hypoxia-inducible factor 1-alpha (Homo sapiens) (UniProt Q16665); assay: LTEA_HepaRG_HIF1A: Life Technologies and Expression Analysis (LTEA) Assay for Hypoxia-inducible factor 1 (HIF1A) Trancription factor using HepaRG (AID 2283503)
# How it was run: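 Gain- or loss-of-signal HIF1A mRNA changes are fitted against a DMSO baseline. HepaRG cultures receive eight concentrations, highest 100 uM, for 48 h in serum-free induction medium with 0.5% DMSO.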
# Chain of Hypoxia-inducible factor 1-alpha (Homo sapiens) (Q16665 whole entry, looked up): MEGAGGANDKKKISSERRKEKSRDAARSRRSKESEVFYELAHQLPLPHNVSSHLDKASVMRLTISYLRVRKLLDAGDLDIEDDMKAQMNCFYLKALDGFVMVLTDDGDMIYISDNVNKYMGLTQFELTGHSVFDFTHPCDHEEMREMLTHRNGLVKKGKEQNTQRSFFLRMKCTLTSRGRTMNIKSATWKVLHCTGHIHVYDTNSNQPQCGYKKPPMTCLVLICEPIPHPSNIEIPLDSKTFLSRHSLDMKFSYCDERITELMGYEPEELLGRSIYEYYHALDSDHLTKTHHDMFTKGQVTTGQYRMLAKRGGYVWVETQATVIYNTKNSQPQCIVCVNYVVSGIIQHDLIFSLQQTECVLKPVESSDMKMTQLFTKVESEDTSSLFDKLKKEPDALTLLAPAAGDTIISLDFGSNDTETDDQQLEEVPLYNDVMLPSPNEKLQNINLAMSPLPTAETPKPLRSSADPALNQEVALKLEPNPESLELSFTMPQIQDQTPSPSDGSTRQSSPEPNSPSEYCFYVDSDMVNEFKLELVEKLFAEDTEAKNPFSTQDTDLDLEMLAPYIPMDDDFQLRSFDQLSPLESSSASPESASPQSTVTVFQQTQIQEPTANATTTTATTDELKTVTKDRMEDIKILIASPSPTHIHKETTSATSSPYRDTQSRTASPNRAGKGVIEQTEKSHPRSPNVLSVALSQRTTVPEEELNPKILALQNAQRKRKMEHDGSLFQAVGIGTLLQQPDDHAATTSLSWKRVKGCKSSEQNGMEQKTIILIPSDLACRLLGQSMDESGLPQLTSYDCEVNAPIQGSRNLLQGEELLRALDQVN
compound,measurement,setting,value
CCCC(=O)OCC,outcome,[1],inactive
same,outcome,[2],inactive
same,outcome,[3],inactive
same,outcome,[4],inactive
same,outcome,[5],inactive
same,outcome,[6],inactive
same,outcome,HGF (gene 3082),inactive
same,outcome,[7],inactive
same,outcome,[8],inactive
same,outcome,[9],inactive
same,outcome,[10],inactive
same,outcome,[11],inactive
same,outcome,[12],inactive
same,outcome,[13],inactive
same,outcome,[14],inactive
same,outcome,[15],inactive
same,outcome,[16],inactive
same,outcome,[17],inactive
CCCCCCCCO,outcome,[1],inactive
same,outcome,[2],inactive
same,outcome,[3],inactive
same,outcome,[4],inactive
same,outcome,[5],inactive
same,outcome,[6],inactive
same,outcome,HGF (gene 3082),inactive
same,outcome,[7],inactive
same,outcome,[8],inactive
same,outcome,[9],inactive
same,outcome,[10],inactive
same,outcome,[11],inactive
same,AC50,[12],83.9 µM (active)
same,outcome,[13],inactive
same,outcome,[14],inactive
same,outcome,[15],inactive
same,outcome,[16],inactive
same,outcome,[17],inactive
CC(C)=CCCC(C)CCO (stereo not drawn),outcome,[1],inactive
same,outcome,[2],inactive
same,outcome,[3],inactive
same,outcome,[4],inactive
same,outcome,[5],inactive
same,outcome,[6],inactive
same,outcome,HGF (gene 3082),inactive
same,outcome,[7],inactive
same,outcome,[8],inactive
same,outcome,[9],inactive
same,outcome,[10],inactive
same,outcome,[11],inactive
same,outcome,[12],inactive
same,outcome,[13],inactive
same,outcome,[14],inactive
same,outcome,[15],inactive
same,outcome,[16],inactive
same,outcome,[17],inactive
CCCCCCCCCCCCc1ccccc1,outcome,[1],inactive
same,outcome,[3],inactive
same,outcome,[4],inactive
same,outcome,[5],inactive
same,outcome,[18],inactive
same,outcome,[19],inactive
same,outcome,[6],inactive
same,outcome,HGF (gene 3082),inactive
same,outcome,[7],inactive
same,outcome,[8],inactive
same,outcome,[9],inactive
same,outcome,[10],inactive
same,outcome,[11],inactive
same,outcome,[12],inactive
same,outcome,[13],inactive
same,outcome,[14],inactive
same,outcome,[15],inactive
same,outcome,[16],inactive
same,outcome,[17],inactive
C1=CCCC=CCCC=CCC1,outcome,[1],inactive
same,outcome,[3],inactive
same,outcome,[4],inactive
same,outcome,[5],inactive
same,outcome,[18],inactive
same,outcome,[19],inactive
same,outcome,[6],inactive
same,outcome,HGF (gene 3082),inactive
same,outcome,[7],inactive
same,outcome,[8],inactive
same,outcome,[9],inactive
same,outcome,[10],inactive
same,outcome,[11],inactive
same,outcome,[12],inactive
same,outcome,[13],inactive
same,outcome,[14],inactive
same,outcome,[15],inactive
same,outcome,[16],inactive
same,outcome,[17],inactive
C=CCCCCCCCCC(=O)O,outcome,[1],inactive
same,outcome,[2],inactive
same,outcome,[3],inactive
same,outcome,[4],inactive
same,outcome,[5],inactive
same,outcome,[6],inactive
same,outcome,HGF (gene 3082),inactive
same,outcome,[7],inactive
same,outcome,[8],inactive
same,outcome,[9],inactive
same,outcome,[10],inactive
same,outcome,[11],inactive
same,outcome,[12],inactive
same,outcome,[13],inactive
same,outcome,[14],inactive
same,outcome,[15],inactive
same,outcome,[16],inactive
same,outcome,[17],inactive
CNCc1ccc(NC(=O)c2c[nH]c3c2C(=O)CCC3)cc1,outcome,[1],inactive
same,outcome,[2],inactive
same,outcome,[3],inactive
same,outcome,[4],inactive
same,outcome,[5],inactive
same,outcome,[6],inactive
same,outcome,HGF (gene 3082),inactive
same,outcome,[7],inactive
same,outcome,[8],inactive
same,outcome,[9],inactive
same,outcome,[10],inactive
same,outcome,[11],inactive
same,outcome,[12],inactive
same,outcome,[13],inactive
same,outcome,[14],inactive
same,outcome,[15],inactive
same,outcome,[16],inactive
same,outcome,[17],inactive
